Screening results deposited in PubChem BioAssay by Broad Institute.
Not all results are given here.
aSyn 5UTR act = Activators via SNCA 5'UTR binding, MLPCN | alpha-synuclein 5'UTR reporter, activators screen | activity score, % (tested at 7.5 µM), hits read low | AID 1814 | 300,000 tested, 7.1% active; in the data active means activity score below about -60%
Active calls of the source: *.

SMILES	aSyn 5UTR act
CN(C)/C=C(\C#N)C(=O)Nc1ccc(F)c(Cl)c1	-143*
COc1ccc(/C=C/C(=O)Nc2ccccc2C(F)(F)F)cc1	-141*
COc1cc(C(C#N)N2N=C(c3ccccc3)CC2c2ccccc2)ccc1O (stereo not drawn)	-142*
COc1ccccc1/C=C/C=N/NC(=O)c1ccco1	-112*
CC1CCc2sc(NC(=S)NC(=O)c3ccccc3)c(C#N)c2C1 (stereo not drawn)	-141*
Cc1cc(N2CCOCC2)nc2ccc(Cl)cc12	-111*
COCCOC(=O)c1[nH]c2c(c1C)C(=O)CC(c1cccs1)C2 (stereo not drawn)	64
C=Cc1cccc(NC(=O)COc2ccccc2)c1	-107*
CC(/C=N/Nc1nnc2c(n1)[nH]c1ccccc12)=C\c1ccco1	-165*
O=C(N/N=C/c1ccccc1Cl)c1ccc(F)cc1	-189*
COCCNC(=S)N/N=C(\C)c1ccccc1O	-161*
COc1ccccc1NC(=O)N(Cc1ccco1)Cc1cc2ccc(C)c(C)c2[nH]c1=O	51
Cc1ccc(N2CN=c3s/c(=C\c4ccccn4)c(=O)n3C2)cc1	-63*
COCCNC(=O)C(c1cccnc1)N(Cc1ccccc1)C(=O)Cn1nnc2ccccc21 (stereo not drawn)	-65*
C/C(=N\NC(=O)c1cccc(O)c1)c1ccc(NC(=O)Cc2ccccc2)cc1	-85*
N/C(=N\OC(=O)c1ccccc1[N+](=O)[O-])c1ccccn1	-104*
CCCOc1ccc(-c2nc(N3CCN(C)CC3)c3ccccc3n2)cc1	-135*
Cc1cc([N+](=O)[O-])ccc1NC(=O)c1cc2ccccc2o1	-115*
COc1ccc(/C(O)=C2/C(=O)C(=O)N(c3ccccn3)C2c2ccc(C(C)C)cc2)cc1 (stereo not drawn)	-122*
C=CCOc1ccc(CNc2nccs2)cc1	-74*
CSc1cccc(CN(C)C(=O)C2CCC(=O)N(CCCN3CCCC3=O)C2)c1 (stereo not drawn)	-73*
CSc1nc(N)c(C(=O)Nc2ccc([N+](=O)[O-])cc2)s1	-66*
FC(F)(F)c1ccc(Nc2nnnc3ccccc23)cc1	-140*
CCCOc1ccc(/C=C/c2c([N+](=O)[O-])c(=O)n(C)c(=O)n2C)cc1	-130*
COC(=O)c1sccc1-c1ccc(C(=O)Nc2ccccc2)o1	-115*
SMILES	aSyn 5UTR act
CC1CC(C)CN(C(=O)/C=C/c2ccc([N+](=O)[O-])s2)C1 (stereo not drawn)	-97*
O=C(COC(=O)c1ccccc1[N+](=O)[O-])c1ccc(C2CCCCC2)cc1	-76*
CN[C@H]1CCc2cc(OC)c(OC)c(OC)c2-c2ccc(N(C)CC(OC)OC)c(=O)cc21	70
CCc1ccc(C(=O)CCC2CCCCC2=O)cc1 (stereo not drawn)	-130*
O=C(Nc1cccc(O)c1)c1cnn2cccnc12	-110*
O=C(Nc1ccc(Cl)cc1)c1ccc2snnc2c1	-149*
CCOc1ccc(OCc2cccc(C(=O)N/N=C/c3cccnc3)c2)cc1	87
COc1ccc(C(NC(=O)c2cccnc2)c2cc(Cl)c3cccnc3c2O)cc1OC (stereo not drawn)	76
Nc1cccc2nc3ccccc3cc12	101
O=C(/C=C/NCc1cccnc1)c1ccc(-c2ccccc2)cc1	-81*
COc1ccc(N=Cc2c(O)[nH]c3ccccc23)cc1	-144*
COc1cc(C#CC#CCN2CCCCC2)ccc1O	-81*
CN(C)S(=O)(=O)c1ccc(C(=O)Nc2ccc3c(c2)CCC3)cc1	-93*
O=C(Nc1nccs1)c1ccc(Br)o1	-102*
Fc1ccc(CSc2nnc(-c3cccnc3)o2)cc1	-65*
Cc1ccc(NC(=O)CNCc2ccccc2Cl)cc1S(=O)(=O)N(C)C	-72*
Cc1cc2ncn(C(=O)N3CCC(C)CC3)c2cc1C	-67*
COc1ccc(-n2ncc3c(NCCN4CCOCC4)ncnc32)cc1	-69*
Cc1ccc(SC[C@H](c2ccccc2)N2CCN(C)CCC2=O)cc1	-138*
Nc1ccc(-c2nc3ncccc3o2)c(Cl)c1	-104*
COc1cc(C(C)=O)ccc1OCc1cc(C(=O)N(C)CCC2CCCCO2)no1 (stereo not drawn)	-188*
Cn1cccc1-c1nc2ccc(NC(=O)c3ccco3)cc2[nH]1	-132*
O=C(NCCOc1ccccc1Cl)c1cc(F)c(F)cc1Cl	-123*
Cc1ccc(C)c(OCC(=O)Nc2cccc(C(=O)O)c2)c1C	-110*
Cc1ccc(C(=O)NCc2ccccn2)c(Cl)c1	-92*
SMILES	aSyn 5UTR act
CCc1ccc(OCC(=O)O/N=C(\N)c2ccncc2)cc1	-99*
Nc1c(-c2ccccc2)cnn1-c1ccc(C(=O)O)cc1	-130*
Cc1ccc(Cl)cc1Nc1nc(-c2sc(NC(=O)c3cccc(Cl)c3)nc2C)cs1	-201*
Cn1c(COc2ccccc2Br)nc2ccccc21	-145*
Cc1cc(C)n(-c2nc(-c3cccc(Cl)c3)cs2)n1	-102*
O=[N+]([O-])c1cc(-c2n[nH]c(-c3ccccc3)n2)cc([N+](=O)[O-])c1	-76*
CC(C)=NNc1nc(-c2ccccc2)cs1	-182*
CCOC(=O)c1ccc(-c2cccc(C(F)(F)F)c2)nc1C	-122*
Fc1ccc(OCc2nc(-c3cccs3)no2)cc1	-123*
CN(C)CCCNc1cc(-c2ccccc2)nc2cc(-c3cccc(F)c3)nn12	-62*
CC[n+]1c(/C=C2\Sc3ccccc3N2C)ccc2cccc(C)c21	116
CCCCOc1ccc(C(=O)C(CN2CCOCC2)c2ccccc2)cc1 (stereo not drawn)	-134*
O=c1c2cnn(-c3ccccc3)c2nc(-c2cccs2)n1-c1cccc(Cl)c1	-63*
Cc1ccc2cc3cc(C(=O)NC4CC4)oc3nc2c1	-134*
COc1cccc(/C=C/C(=O)c2ccc[nH]2)c1	-305*
CCOC(=O)c1ccc(COc2ccc(C(C)C)cc2)o1	-129*
COc1ccc(/C=C/C(=O)Nc2cccc(S(=O)(=O)NC3=NCCCCC3)c2)cc1	-67*
O=C(Nc1nc2c(s1)COc1ccccc1-2)c1cccs1	-104*
O=C1C2C3C=CC(C4CC34)C2C(=O)N1/N=C/c1c[nH]c2ccccc12 (stereo not drawn)	-141*
O=C(NNC(=S)Nc1ccc(F)cc1F)c1ccco1	-109*
O=c1oc2ccccc2cc1-c1cn2ccccc2n1	98
O=C(c1cc(-c2ccccc2)on1)N1CCCCCC1	-200*
CCCCc1ccc(-c2ccc(C)cc2O)nc1	84
COc1ccc(NC(=S)Nc2ccc(N)c([N+](=O)[O-])c2)cc1	-145*
Cc1cc(C(=O)CN2C(=O)c3ccccc3S2(=O)=O)c(C)n1CC1CCCO1 (stereo not drawn)	111
SMILES	aSyn 5UTR act
O=[N+]([O-])c1cccnc1Oc1ccc(C2SCCS2)cc1	-106*
COc1c(C)cccc1C(=O)Nc1ccc(CN2CCOCC2)cc1	-109*
CCCC(C)C(=O)Nc1ccc2c(c1)OCCO2 (stereo not drawn)	-77*
CC(C)c1ccc(C2CC(c3ccc(Br)cc3)=NN2C(N)=S)cc1 (stereo not drawn)	-97*
C/C(=N\N=C\c1ccc(N(C)C)cc1)c1cccc([N+](=O)[O-])c1	-68*
Cc1cc(C(=O)COC(=O)C2=COCCO2)c(C)n1-c1ccc2c(c1)OCO2	-134*
CCn1c2ccccc2c2cc(NC(=O)c3cc(OC)cc(OC)c3)ccc21	101
